Screening data deposited in PubChem by several laboratories.
Beta apoptosis – beta cell apoptosis inhibition | INS-1E cytokine-induced death, ATP luminescence, 48 h; percent of positive-control rescue, neutral wells zero | protection from apoptosis, % (no concentration beside the values) | actives 0.8% (n = 300,000);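 active = Every replicate reaches about 75%, or at least half do and their mean reaches it too, limit read from the data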;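 also: 0% = cytokine-treated negative control wells and 100% = positive control rescue; higher means more ATP so stronger rescue from cytokine killing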
Calb FLC – C. albicans growth modulation with fluconazole; C. albicans CaCi-2 (fluconazole-resistant clinical isolate) + fluconazole, Alamar Blue growth, 48 h; growth inhibition, % (no concentration beside the values); actives 0.57% (n = 300,000); AID 1979;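 active = growth inhibition above about 58% in most replicates, limit read from the data, passing the limit was not always enough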;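 also: all wells also contain fluconazole at 8 µg/ml as a sub-toxic cotreatment; 0% = median of DMSO wells and 100% = median of geldanamycin control wells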
MPTP inh – inhibitors of mitochondrial permeability transition pore. AID 602449. actives 1.4% (n = 360,000). inhibition, % at 10 µM. isolated mouse mitochondria, Ca2+ swelling absorbance, 30 min;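 active = inhibition of 50% or more, scaled per plate between neutral and stimulator controls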;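 also: 0% = DMSO wells given calcium and 100% = 1 mM EGTA wells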
CSC inhib – blocks cancer stem cells. actives 1.1% (n = 300,000). inhibition, % at 7.5 µM. cancer stem cell-like cells viability, luminescence. AID 2717; in the data active = inhibition above about 75%; tested in HMLE shEcad cells
Mdm2 MdmX PPI – inhibitors of human Mdm2/MdmX interaction; inhibition, % at 8 µM; actives 3% (n = 330,000); O15151+Q00987; SaOS-2 split-luciferase Mdm2/MdmX complementation, luminescence;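 active = inhibition of at least 50% at 8 µM in the primary screen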
Mdm2-MdmX conf – confirmation of human Mdm2/MdmX interaction inhibitors; inhibition, % at 8 µM; actives 55% (n = 10,000); Mdm2-MdmX binding, luminescent assay; shares compounds with Mdm2 MdmX PPI; in the data active = inhibition above about 40%
Full FLuc ctr – counter-screen for Mdm2/MdmX inhibitors: full-length luciferase; SaOS-2 full-length luciferase counterscreen, luminescence; actives 77% (n = 6,200); inhibition, % at 8 µM; shares compounds with Mdm2 MdmX PPI;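 active = mean inhibition at 8 µM reaching about 37%, which flags the compound as non-specific, limit read from the data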;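 also: p53-null SaOS-2 cells with luciferase driven by a doxycycline-inducible promoter; compound on cells about two nights before reading with doxycycline added after day one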
* marks the source's active call; other numbers are inactive results. Rows were chosen to be rich in hits. Some 4.8% of all compounds tested hit in one or more screens of this group.

CCN(CC)S(=O)(=O)c1cc(NC(=O)C2CCN(c3ncnc4sc(C)c(C)c34)CC2)ccc1Cl was read as Beta apoptosis 19, Calb FLC 6, MPTP inh 11, CSC inhib 2, Mdm2 MdmX PPI 90*, Mdm2-MdmX conf 60* and Full FLuc ctr 49*.
`COc1ccc(S(=O)(=O)N2CCN(C(=O)c3ccco3)CC2)cc1C(C)(C)C` gave Beta apoptosis -3, Calb FLC -4, MPTP inh 1, CSC inhib -20 and Mdm2 MdmX PPI 3.
`S=c1[nH]c2ncccc2o1` gave Beta apoptosis -3, Calb FLC 1, MPTP inh -2, CSC inhib 5 and Mdm2 MdmX PPI 15.
`COc1ccccc1Cc1c(-c2cccc(Br)c2)nc2ccc(Cl)cn12` gave MPTP inh 1.
For CC(=O)Nc1ccc(CNc2ncnc3ccc(-c4c(C)noc4C)cc23)cc1 the results were Beta apoptosis -38, MPTP inh 2, CSC inhib 16, Mdm2 MdmX PPI 88*, Mdm2-MdmX conf 68* and Full FLuc ctr 49*.
Screening CCOC(=O)C1CCN(S(=O)(=O)c2cc(C(=O)N3CCCCC3)ccc2OC)CC1 returned Beta apoptosis -2, Calb FLC -3, MPTP inh 0, CSC inhib 4 and Mdm2 MdmX PPI -28.
CCc1nn(CC(=O)NC(C)CCc2ccccc2)c(=O)c2cc3cc(F)ccc3n12 (stereo not drawn) was read as Beta apoptosis 9, Calb FLC 15, MPTP inh 0, CSC inhib 15, Mdm2 MdmX PPI 55* and Mdm2-MdmX conf 11.
CCCCNC1C(CC)C(CCC)C(C#N)(C#N)C1(C#N)C#N (stereo not drawn) was read as Beta apoptosis -14, Calb FLC -4, MPTP inh -17, CSC inhib 0, Mdm2 MdmX PPI 61*, Mdm2-MdmX conf 31 and Full FLuc ctr 56*.
For COC(=O)c1[nH]c2ccc(Br)cc2c1NC(=O)C(C)N1CCN(C2CCCCC2)CC1 (stereo not drawn) the results were Beta apoptosis -13, MPTP inh -6, CSC inhib -2, Mdm2 MdmX PPI 96*, Mdm2-MdmX conf 34 and Full FLuc ctr 5.
Screening CCOc1ccc(-n2c(-c3ccccc3)c[n+]3c2CCCCC3)cc1 returned Beta apoptosis 99*, Calb FLC 87*, MPTP inh 5, CSC inhib 23 and Mdm2 MdmX PPI 27.
`Cc1cccc2c(C(=O)N3CCCCC3)cc(-c3ccccc3)nc12` gave Beta apoptosis -1, Calb FLC 6, MPTP inh 1, CSC inhib 45 and Mdm2 MdmX PPI 3.
CCCCCCCCCCOC(=O)Cn1c(COc2ccccc2C)[n+](C)c2ccccc21 was read as Beta apoptosis 110*, Calb FLC inconclusive, MPTP inh 24, CSC inhib 106*, Mdm2 MdmX PPI 89*, Mdm2-MdmX conf 69* and Full FLuc ctr 17.
For Cc1csc(NC(=O)Cc2coc3cc(C)c(C(C)C)cc23)n1 the results were Beta apoptosis 3, Calb FLC 5, MPTP inh 0, Mdm2 MdmX PPI 80*, Mdm2-MdmX conf 69* and Full FLuc ctr 57*.
`COc1cc(NC(=O)c2cc(-c3ccccc3Cl)on2)cc(OC)c1OC` gave Beta apoptosis 39, Calb FLC 13, MPTP inh 0, CSC inhib 49, Mdm2 MdmX PPI 65*, Mdm2-MdmX conf 54* and Full FLuc ctr 52*.
Screening NC(COCc1ccccc1)c1csc(NC(=O)Nc2cccc(C(F)(F)F)c2)n1 (stereo not drawn) returned MPTP inh 5.
CCc1ccc(C(O)c2ncc(-c3cccc(OC)c3)[nH]2)cc1 (stereo not drawn) was read as MPTP inh 2.
